{"source": "PubChem BioAssay AID624354", "about": "(Sanford-Burnham Center for Chemical Genomics, 2012)", "note": "“And” between values parts separate entries of the source, which are not always exact repeats. Equal values may be shown once. Out of some 360,000 compounds screened, about 3,800 (1.1%) were called active. The sample as a whole holds a higher share of actives than the screen did. Values without a mark were called inactive.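 How the source made its calls: active means compounds causing at least 50% loss of cell viability in the single-dose screen, relative to plate controls; inactive means the rest.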", "data": [{"test": "TRAIL-exposed caspase-8 expressing cell killing – NB7+C8 cells, ATPlite luminescence, TRAIL sensitizer project, primary screen (AID 624354)", "conditions": "at 10 µM, active compounds read high", "values": [{"smiles": "Cc1ccc([N+](=O)[O-])cc1S(=O)(=O)N1CCCN(C)CC1", "inhibition (viability loss, TRAIL sensitization)": "1.18%"}, {"smiles": "CN1CCN(c2ccc(NC(=O)c3ccc4c(c3)OCCO4)cc2Cl)CC1", "inhibition (viability loss, TRAIL sensitization)": "42.3%"}, {"smiles": "Cc1nc2ccccc2c(C)c1C(=O)c1ccc(F)cc1", "inhibition (viability loss, TRAIL sensitization)": "2.13%"}, {"smiles": "N/C(=N\\OC(=O)c1ccc([N+](=O)[O-])cc1)c1ccccn1", "inhibition (viability loss, TRAIL sensitization)": "24.5%"}, {"smiles": "CCC(=O)Nc1nnc(S(=O)(=O)N2CCCc3ccccc32)s1", "inhibition (viability loss, TRAIL sensitization)": "18.7%"}, {"smiles": "Nc1nc2ncccn2c1-c1ccccc1", "inhibition (viability loss, TRAIL sensitization)": "-21.7%"}, {"smiles": "Cc1cc(NC(=O)CCC(=O)N(Cc2ccccc2)C(C(=O)NC2CCCC2)c2ccc(C)o2)no1", "note": "(centres undefined)", "inhibition (viability loss, TRAIL sensitization)": "-0.804%"}, {"smiles": "Cn1c(=O)c2c(ncn2CC(COCc2ccccc2Cl)OCc2ccccc2Cl)n(C)c1=O", "note": "(centres undefined)", "inhibition (viability loss, TRAIL sensitization)": "-6.46%"}, {"smiles": "O=C(Nc1nnc(Cc2ccc(Cl)cc2)s1)c1cccnc1", "inhibition (viability loss, TRAIL sensitization)": "2.47%"}, {"smiles": "CCc1c(C)c2ccc(OC3CCCCC3=O)cc2oc1=O", "note": "(centres undefined)", "inhibition (viability loss, TRAIL sensitization)": "-0.131%"}, {"smiles": "COc1ccc(C(C)(O)c2nc(-c3cc(F)cc(F)c3)cs2)cc1", "note": "(centres undefined)", "inhibition (viability loss, TRAIL sensitization)": "21%"}, {"smiles": "CC(C)COc1ccc(C(=O)NNC(=O)CCC(=O)c2cccs2)cc1", "inhibition (viability loss, TRAIL sensitization)": "-0.727%"}, {"smiles": "Cc1ccc(-c2cc(C(=O)N/N=C/C=C/c3ccco3)c3ccccc3n2)cc1C", "inhibition (viability loss, TRAIL sensitization)": "61.5% (active)"}, {"smiles": "COc1cc2c(cc1OC)CN(C(=O)c1cc(S(=O)(=O)N3CCCCC3)ccc1Cl)CC2", "inhibition (viability loss, TRAIL sensitization)": "1.71%"}, {"smiles": "O=C(Nc1ccccc1)c1ccc2c(c1)OCCCO2", "inhibition (viability loss, TRAIL sensitization)": "78% (active)"}, {"smiles": "CC(=O)OCC(C)n1c(=O)c2ccccc2n1C(C)=O", "note": "(centres undefined)", "inhibition (viability loss, TRAIL sensitization)": "-3.49%"}, {"smiles": "CCOc1cccc(/C=C/c2ccc3ccccc3n2)c1OC(C)=O", "inhibition (viability loss, TRAIL sensitization)": "47.3%"}, {"smiles": "COc1cc(OC)cc(-c2cc3ccc(F)cc3cn2)c1", "inhibition (viability loss, TRAIL sensitization)": "60% (active)"}, {"smiles": "C=CCN(CC=C)C(=O)CN1C(=O)c2ccccc2C1=O", "inhibition (viability loss, TRAIL sensitization)": "36.5%"}, {"smiles": "CCOC(=O)C1CCCN(C(=O)c2sc3nc(C)nc(N4CCOCC4)c3c2C)C1", "note": "(centres undefined)", "inhibition (viability loss, TRAIL sensitization)": "15.8%"}, {"smiles": "CCCc1cc(=O)[nH]c(SCC(=O)N2C(C)CCCC2C)n1", "note": "(centres undefined)", "inhibition (viability loss, TRAIL sensitization)": "-9.5%"}, {"smiles": "CC(=O)c1sc(N)nc1C", "inhibition (viability loss, TRAIL sensitization)": "-3.29% and -3.98%"}, {"smiles": "CCSCc1nc(N)nc(NCCc2ccccc2)n1", "inhibition (viability loss, TRAIL sensitization)": "-10.6%"}, {"smiles": "CNC(=O)n1ccc(C(=O)N2CCCCC2)n1", "inhibition (viability loss, TRAIL sensitization)": "-8.01%"}, {"smiles": "FC(F)(F)c1ccc2nnc(-c3c(Cl)cccc3Cl)n2c1", "inhibition (viability loss, TRAIL sensitization)": "24.4%"}, {"smiles": "O=C(/C=C/c1ccc([N+](=O)[O-])o1)NNC(=O)c1ccc(F)cc1", "inhibition (viability loss, TRAIL sensitization)": "32.1%"}, {"smiles": "COc1cc(/C=N/Nc2nn3cnnc3c3ccccc23)cc(OC)c1OC", "inhibition (viability loss, TRAIL sensitization)": "69.3% (active)"}, {"smiles": "OC1CN=C2Sc3ccccc3N2C1", "note": "(centres undefined)", "inhibition (viability loss, TRAIL sensitization)": "-13.7%"}, {"smiles": "CCOC(=O)N1CCN(C(=O)COC(=O)c2cccc(S(C)(=O)=O)c2)CC1", "inhibition (viability loss, TRAIL sensitization)": "-12.4%"}, {"smiles": "Cn1c(NC(=O)c2ccccc2)nc2ccccc21", "inhibition (viability loss, TRAIL sensitization)": "49.5% (active)"}, {"smiles": "COc1ccc(S(=O)(=O)N2CN(CCc3ccc(OC)c(OC)c3)c3nc4ccccc4nc32)cc1", "inhibition (viability loss, TRAIL sensitization)": "5.09%"}, {"smiles": "COc1cc(NC(=O)Nc2ccc(C)cc2)cc([N+](=O)[O-])c1", "inhibition (viability loss, TRAIL sensitization)": "3.5%"}, {"smiles": "CCC(CC)c1nnc(NC(=O)C2CCN(C(=O)c3ccco3)CC2)s1", "inhibition (viability loss, TRAIL sensitization)": "-18.9%"}, {"smiles": "COCCN(C(=O)CCC(=O)Nc1ccccn1)C(C(=O)NCCC(C)C)c1ccc(OC)cc1", "note": "(centres undefined)", "inhibition (viability loss, TRAIL sensitization)": "-1.74%"}, {"smiles": "CN(C)C(=O)CCc1ccc2c3c([nH]c2c1)[C@]1(CCc2ccccc2)[C@@H](C(=O)N2CCCCC2)C[C@H](CC(=O)NCCC2=CCCCC2)C(=O)N1CC3", "inhibition (viability loss, TRAIL sensitization)": "13.2%"}, {"smiles": "Cc1ccccc1N(C(=O)CNC(=O)c1cccs1)C(C(=O)NC1CCCC1)c1ccncc1", "note": "(centres undefined)", "inhibition (viability loss, TRAIL sensitization)": "34.8%"}, {"smiles": "c1ccc(-n2ncc(-c3nn[nH]n3)n2)cc1", "inhibition (viability loss, TRAIL sensitization)": "8.97%"}, {"smiles": "CN(CC(=O)Nc1cccc(F)c1)C(=O)C1CC(=O)N(CCc2ccccc2)C1", "note": "(centres undefined)", "inhibition (viability loss, TRAIL sensitization)": "0.466%"}, {"smiles": "Cc1ccc2cc(CCNC(=O)c3ccc4c(c3)OCO4)c(=O)[nH]c2c1", "inhibition (viability loss, TRAIL sensitization)": "1.68%"}, {"smiles": "CCCOc1ccc(Cc2c(Cl)nc(SC)nc2NC)cc1", "inhibition (viability loss, TRAIL sensitization)": "31.2%"}, {"smiles": "CCc1nnc(NS(=O)(=O)c2ccc(NC(=O)c3cccc(OC(F)(F)C(F)F)c3)cc2)s1", "inhibition (viability loss, TRAIL sensitization)": "-18.2%"}, {"smiles": "CCN(C(=O)CN1C(=O)/C(=C/c2ccc(F)cc2)SC1=S)C1CCS(=O)(=O)C1", "note": "(centres undefined)", "inhibition (viability loss, TRAIL sensitization)": "-9.46%"}, {"smiles": "Cc1ccc(C2Nc3ccccc3C(=O)N2CCN2CCNC2=O)cc1", "note": "(centres undefined)", "inhibition (viability loss, TRAIL sensitization)": "-20.4%"}, {"smiles": "O=C(CC(O)(C(F)(F)F)C(F)(F)F)Nc1ccc(Cl)c(Cl)c1", "inhibition (viability loss, TRAIL sensitization)": "62.6% (active)"}, {"smiles": "Cn1c(N)c(C(=O)COC(=O)/C=C/c2ccc(OC(F)F)cc2)c(=O)n(C)c1=O", "inhibition (viability loss, TRAIL sensitization)": "-6.75%"}, {"smiles": "CCCc1nn2c(=O)cc(CSCC(=O)Nc3cccc(C)c3)nc2s1", "inhibition (viability loss, TRAIL sensitization)": "-0.888%"}, {"smiles": "COc1ccc(NC(=O)/C(Cl)=C(/Cl)S(=O)Cc2ccc(C)cc2)cn1", "note": "(centres undefined)", "inhibition (viability loss, TRAIL sensitization)": "95.5% (active)"}, {"smiles": "Cc1ccc(S(=O)(=O)N(C)C)cc1NC(=O)c1ccc(-n2cncn2)c([N+](=O)[O-])c1", "inhibition (viability loss, TRAIL sensitization)": "-6.94%"}, {"smiles": "NC(=O)COc1ccc(NC(=O)c2ccccc2-c2ccccc2)cc1", "inhibition (viability loss, TRAIL sensitization)": "-7.08%"}, {"smiles": "COc1cccc(C(=O)Nc2ccc(N3CCCC3)cc2)c1", "inhibition (viability loss, TRAIL sensitization)": "46.7% (active)"}, {"smiles": "CCC(=O)N(Cc1cc2ccccc2[nH]c1=O)c1ccc(OC)cc1", "inhibition (viability loss, TRAIL sensitization)": "-1.03%"}, {"smiles": "CCOC(=O)C1CCN(C(=O)Cn2nc(C)c3c(C)n(-c4ccccc4)nc3c2=O)CC1", "inhibition (viability loss, TRAIL sensitization)": "-20.8%"}, {"smiles": "O=C(Cc1nc2ccccc2[nH]c1=O)c1ccc(Cl)cc1", "inhibition (viability loss, TRAIL sensitization)": "60.2% (active)"}, {"smiles": "CC(=O)Nc1cccc(C(=O)OCN2C(=O)c3ccccc3C2=O)c1", "inhibition (viability loss, TRAIL sensitization)": "-5.54%"}, {"smiles": "CC1C(C)N(C(=O)CCl)c2ccccc2N1C(=O)CCl", "note": "(centres undefined)", "inhibition (viability loss, TRAIL sensitization)": "88.6% (active)"}, {"smiles": "COc1cccc(-c2nc3cc(C)ccc3o2)c1", "inhibition (viability loss, TRAIL sensitization)": "52.6% (active)"}, {"smiles": "CCN(C(=O)COc1cccnc1[N+](=O)[O-])C1CCS(=O)(=O)C1", "note": "(centres undefined)", "inhibition (viability loss, TRAIL sensitization)": "-20.2%"}, {"smiles": "Cc1cccc(/C(N)=N/OC(=O)c2ccccc2Cl)c1", "inhibition (viability loss, TRAIL sensitization)": "60.5% (active)"}, {"smiles": "CCCCN(C(=O)C1=NN(c2cc(C)ccc2C)C(=O)CC1)c1c(N)n(CCC)c(=O)[nH]c1=O", "inhibition (viability loss, TRAIL sensitization)": "-7.09%"}]}]}
